In all, about 77,000 compounds went through this assay and about 4,600 (6%) were called active. Roughly 1% stayed inconclusive and do not appear here.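 The calls were made as follows: active = mean inhibition above about 93%, with at least 55% of replicates each passing it (limit read from the data, passing the limit was not always enough); inconclusive = only one of those two conditions holds; inactive = neither condition holds.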 The list comes from a sample in which actives are over-represented; it also holds similar structures and randomly drawn compounds.
Assay: growth inhibition of T. cruzi in host fibroblasts – cell-based, beta-gal Tulahuen parasites, NIH3T3 host, luminescence, primary screen (AID 624255)
Conditions: T. cruzi beta-gal in NIH3T3, GalScreen luminescence, 90 h; at 8.34 µM; active compounds read high
With `N#C[C@H]1[C@@H](c2ccc(C#CC3CCCC3)cc2)[C@H](CO)N1C(=O)Nc1ccc(F)cc1` the inhibition was 92.8% (inactive).
In the case of `O=C(C[C@@H]1C[C@@H]2c3cc(NC(=O)Nc4ccc(C(F)(F)F)cc4)ccc3O[C@@H]2[C@@H](CO)O1)NCCc1ccccc1`, the inhibition is reported as 93.5% (inactive).
For `CC=Cc1ccc2n(c1=O)C[C@@H]1[C@@H](CO)[C@H](C(=O)NCCc3ccccc3)N(C(C)=O)[C@H]21` (mixture of isomers), the inhibition was 28.7% (inactive).
In the case of `C[C@H]1CN([C@@H](C)CO)S(=O)(=O)c2ccc(C#CCN(C)C)cc2O[C@@H]1CN(C)Cc1ccc(F)cc1`, the inhibition is reported as 115% (active).
For `C[C@H]1CN([C@@H](C)CO)S(=O)(=O)c2ccc(C#CC3CCCC3)cc2O[C@H]1CN(C)C(=O)Cc1ccncc1`, the inhibition was 118% (active).
For `C[C@@H](O)C#Cc1ccc([C@@H]2[C@H]3CN(S(=O)(=O)c4ccccc4)CCCCN3[C@H]2CO)cc1`, the inhibition was 26.7% (inactive).
For `C[C@@H]1CCCCO[C@H](CN(C)S(=O)(=O)c2cccs2)[C@H](C)CN([C@H](C)CO)C(=O)c2cc(NC(=O)c3ccccc3)ccc2O1`, the inhibition was 88.6% (inactive).
For `CC(C)CC#Cc1cnc2c(c1)C(=O)N([C@H](C)CO)C[C@H](C)[C@H](CN(C)C(=O)Nc1ccccc1F)O2`, the inhibition was 53.1% (inactive).
In the case of `CN1C(=O)c2cc(NC(=O)NC3CCCC3)ccc2OC[C@@H]2O[C@@H](CC(=O)O)CC[C@H]21`, the inhibition is reported as -32.1% (inactive).
With `COCC#Cc1ccc([C@H]2[C@H](CO)N3CCCCN(Cc4ccncc4)C[C@@H]23)cc1` the inhibition was 37.4% (inactive).
In the case of `CN(C)CC#Cc1ccc([C@H]2[C@H]3CN(S(=O)(=O)c4ccccc4F)CCCCN3[C@H]2CO)cc1`, the inhibition is reported as 106% (active).
With `C[C@H](CO)N1C[C@H](C)[C@@H](CN(C)Cc2cccnc2)Oc2cc(C3=CCCC3)ccc2S1(=O)=O` the inhibition was 93.1% (inactive).
In the case of `COc1ccc(NC(=O)Nc2ccc3c(c2)C(=O)N([C@H](C)CO)C[C@H](C)[C@@H](CN(C)Cc2ccc(C(=O)O)cc2)OCCCC[C@H](C)O3)cc1`, the inhibition is reported as 51% (inactive).
With `CC(C)C#Cc1ccc([C@@H]2[C@@H](C#N)N(C(=O)C3CC3)[C@@H]2CO)cc1` the inhibition was 68.6% (inactive).
With `CC(C)NC(=O)Nc1ccc2c(c1)C(=O)N([C@H](C)CO)C[C@@H](C)[C@@H](CN(C)S(=O)(=O)c1ccc(Cl)cc1)OCCCC[C@H](C)O2` the inhibition was 55% (inactive).
In the case of `N#C[C@H]1[C@H](c2ccc(-c3ccccc3)cc2)[C@@H](CO)N1C(=O)Cc1ccccc1`, the inhibition is reported as 79.5% (inactive).
For `CS(=O)(=O)N1[C@H](C#N)[C@H](c2ccc(C#CC3CCCC3)cc2)[C@H]1CO`, the inhibition was 91.5% (inactive).

From PubChem BioAssay AID624255 (Broad Institute, 2012)
